Experimental data: PubChem BioAssay AID686978 (National Center for Advancing Translational Sciences (NCATS), 2013)
The campaign covered roughly 420,000 compounds. About 64,000 (15%) were called active. Another 27% or so got no clear call; they are omitted. Not all results are given here. Unmarked numbers belong to inactive results. Calls follow the shape of the dose curve; as a rule, active = well fitted inhibition curve with a large enough effect; inconclusive = small, poorly fitted or top-dose-only effect; inactive = flat fitted curve, though single readings scatter.

Assay: qHTS for Inhibitors of human tyrosyl-DNA phosphodiesterase 1 (TDP1): qHTS in cells in absence of CPT; also: nearly all actives have a fitted effect of over 55% in size
Conditions: DT40 Tdp1-/- hTDP1 cells, no CPT, ATP luminescence, 48 h; activity change, negative = growth inhibition: at 46.2 µM (top of the series)
Summary of the method: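 Compound effects on proliferation are scored in DT40 Tdp1-/-;hTDP1 cells in the absence of CPT. ATP levels (CellTiter-Glo luminescence) are recorded after a ≥48 hr, 37 °C incubation.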
% is scaled to controls: 0 for no effect and ±100 for the full control effect; potency is read from the fitted curve at half-maximal effect.

Row | Structure (SMILES) | activity change, negative = growth inhibition [%] | Potency
1 | C/C(=N/OC(=O)c1c(-c2c(F)cccc2Cl)noc1C)c1cnccn1 | 23.1 | 
2 | Cc1ccc(C)c(-n2c(SCC(=O)O)nc3sc4c(c3c2=O)CCCC4)c1 | -16.6 | 
3 | CC(C)CN(C(=O)CSc1nncn1C)C1CCS(=O)(=O)C1 (centres undefined) | -14.8 | 
4 | Cc1noc(C)c1NC(=O)Nc1ccc2c(c1)C(=O)N([C@H](C)CO)C[C@H](C)[C@@H](CN(C)S(=O)(=O)c1cn(C)cn1)O2 | -2.48 | 
5 | O=C(CN1C(=O)c2cccc3cccc(c23)C1=O)N1CCCCC1 | -23.4 | 
6 | CC(C)OCCCNC(=O)CN1C(=O)/C(=C/c2ccccc2F)Oc2ccccc21 |  | 10.3 µM (active)
7 | CN(C)CC(O)COc1ccc(C(C)(C)c2ccc(OCC(O)CN(C)C)cc2)cc1 (centres undefined) |  | 17.8 µM (active)
8 | COCCNC(=O)CSc1c(C)cnc2c1c(=O)n(C)c(=O)n2C | 1.96 | 
9 | Cc1cccnc1NC(=O)CSc1nnc(COc2ccc(C(C)C)cc2)n1C | -9.74 | 
10 | COc1ccc(-n2c(CNC(=O)c3cc(C(F)(F)F)ccc3Cl)nnc2SC)cc1 |  | inactive
11 | CCC(=O)N(CCc1ccccc1)Cc1cc2cc(C)ccc2[nH]c1=O | -19.6 | 
12 | Cc1cccc(/C(N)=N/OC(=O)c2ccccc2Cl)c1 | -18.2 | 
13 | Cc1nnc(N(Cc2ccco2)C(=O)c2ccno2)s1 | -13.2 | 
14 | COC(CCN(C)C)(c1ccccc1)c1ccccc1 | -6.55 | 
15 | CCc1ccc(OCC(=O)OCC(=O)c2c(N)n(C)c(=O)n(C)c2=O)cc1 | 5.34 | 
16 | Cc1ccc(N2C(=O)C3C(c4ccccc4)(C2=O)C3(c2ccccc2)c2ccccc2)cc1 (centres undefined) |  | 13 µM (active)
17 | CN(C)CCNC(=O)c1ccc(Cl)c2cc3ccccc3nc12 |  | 0.146 µM (active)
18 | Cc1ccnc(NC(=O)c2ccc(Cl)c([N+](=O)[O-])c2)c1 | -16.4 | 
19 | Cc1nc(N2CCOCC2)nc2c1CCCC2 | -3.14 | 
20 | COC(=O)Nc1ccc(S(=O)(=O)N2CCN(CCN3C(=O)C4C5C=CC(C5)C4C3=O)CC2)cc1 (centres undefined) | -6.58 | 
21 | CC(NC(=O)Nc1ccccc1)c1ccccc1 (centres undefined) | -10 | 
22 | COc1ccc(CNc2ncncc2-c2ccccc2OC)c(OC)c1 | -11.4 | 
23 | CC/C(=C(/c1ccccc1)c1ccc(OCC[N+](C)(C)C)cc1)c1ccccc1 |  | 23.1 µM (active)
24 | O=c1cnnc(Nc2ccccc2)[nH]1 | 0.313 | 
25 | CNC(=O)C[C@H]1C(=O)N(c2ccc(OC)cc2)C[C@@H]1Cc1ccccc1 | -16.7 | 
26 | Cc1nn2c(=O)cc(COC(=O)c3ccccc3NC(=O)COc3ccccc3C)nc2s1 | -1.12 | 
27 | O=C(CNCCO)NC12CC3CC(CC(C3)C1)C2 | 0.175 | 

Row | Structure (SMILES) | activity change, negative = growth inhibition [%] | Potency
28 | Cc1ccccc1NC(=O)c1ccccc1 | -3.3 | 
29 | COc1cc(NC(=O)COC(=O)c2ccc([N+](=O)[O-])s2)cc(OC)c1OC | 11.9 | 
30 | N=c1n(CCc2ccccc2)c2ccccc2n1Cc1ccccc1F |  | 5.17 µM (active)
31 | CCCCn1c(N)c(N(CC(C)C)C(=O)C2CSC3(C)CCC(=O)N23)c(=O)[nH]c1=O (centres undefined) | -12.7 | 
32 | O=C(Nc1ccc(F)cc1)C(CCc1ccccc1)N1CCN(CC(=O)N2CCCC2)CC1 (centres undefined) | -24.4 | 
33 | O=S(=O)(NCCNS(=O)(=O)c1ccccc1)c1ccccc1 | 2.77 | 
34 | NS(=O)(=O)c1cccnc1Nc1cccc(Cl)c1 | -28.7 | 
35 | Cc1c(CN2CCC(n3nccc3NC(=O)CCc3ccccc3)CC2)cnn1C | 22.2 | 
36 | COc1ccc(CCNC(=O)/C(C#N)=C2\N=C(NC(=O)c3cccs3)c3ccccc32)cc1 |  | 10.3 µM (active)
37 | C/C=N/NC(=O)CCCC(=O)N/N=C/C |  | inactive
38 | CC1C(=O)N(Cc2cn(CC3CCCCC3)nn2)CCS(=O)(=O)N1Cc1ccc(-c2cccc(N(C)C)c2)cc1 (centres undefined) |  | 7.31 µM (active)
39 | CN(C)c1ccc(-n2cccc2/C=N/n2cnnc2)cc1 | -5.16 | 
40 | C#CCN(C[C@H]1[C@H](OC(=O)NC2CCCC2)[C@H](OC(=O)NC2CCCC2)C[C@H]2C(=O)N(c3ccccc3)C(=O)[C@@H]12)S(=O)(=O)c1ccc(C)cc1 | -8.47 | 
41 | COc1ccc(CC(=O)n2nc(-c3cccnc3)nc2N)cc1 | 1.94 | 
42 | CCC(=O)c1ccc(OCC(O)CN2C(=O)NC(C)(C)C2=O)cc1 (centres undefined) | 5.76 | 
43 | O=C(COC(=O)C12CC3CC(CC(C3)C1)C2)NCc1ccco1 | -3.59 | 
44 | CCOc1c(Br)cc(/C=C2\C(=O)N(CCC#N)N=C2C)cc1OC |  | 29.1 µM (active)
45 | Cn1c2c(c(=O)n(C)c1=O)CN(Cc1ccco1)CN2 | 4.5 | 
46 | O=C(NCCCN1CCCC1=O)c1cccc(S(=O)(=O)NCc2ccccc2)c1 | 12.8 | 
47 | CCS(=O)(=O)N1CCCC(C(=O)NCc2ccc(C)cc2)C1 (centres undefined) | -1.29 | 
48 | CCC(C)(C)NC(=O)/C=C/c1cc(OC)c(OC)c(S(=O)(=O)N2CCc3ccccc32)c1 | -16 | 
49 | Cc1cc(C)cc(CN2CCc3nnc(C(NS(C)(=O)=O)C(C)C)n3CC2)c1 (centres undefined) | -16.9 | 
50 | COc1ccccc1C(=O)Nc1ccc(Nc2ccccc2)cc1 | -12.1 | 
51 | O=C(Nc1c[nH]c(=O)[nH]c1=O)OCc1ccccc1 | -22.5 | 
52 | CC1(C)C2CCC1(CS(=O)(=O)NCCc1c[nH]c3ccccc13)C(=O)C2 (centres undefined) | -19.2 | 
53 | O=C(CC1SC(N2CCOCC2)=NC1=O)Nc1ccccc1F (centres undefined) | -6.39 | 
54 | COc1ccc(-c2ccc(C(=O)NC(C)C)c3occc23)c(C)c1 |  | 16.4 µM (active)
